The full data set covers some 8,800 targets. This sample favours those with a hit. About 0.5% of all pairs of compound and target were hits.
Columns and labels:
Experiment in all cases: log2 fold change, soluble protein after heating vs DMSO (PISA); higher = thermal stabilisation; K562 lysate, 10 uM; active = over 0.2 and 3.5 SD of the protein, either way, in both replicates (recomputed)
[1] = compound: C#Cc1cccc(Nc2ncnc3cc(OCCOC)c(OCCOC)cc23)c1 [erlotinib]
Method in brief: (§1)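 Pellets of K562 cells were dounce-homogenised in PBS pH 7.4 with 1 mM MgCl2, and the crude extract was held at 1 mg/mL protein for a 30 min treatment with 10 μM compound. Aliquots were heated for 3 min over 48°C-58°C and pooled before NP-40 was added to 0.5% at 4°C. The supernatant from 21,000xg for 90 min was quantified by TMTpro 16plex LC-MS/MS with channel sums equalised. Values are reported from duplicates as log-two fold change in thermal stability relative to solvent controls.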

[2] = compound: C/C(=N\NC(=O)C1=CC(=CC=C1)S(=O)(=O)N2CCOCC2)/C3=C(C=CC(=C3)Cl)O
Method in brief: as §1

[3] = compound: C1=CC(=CC=C1C2=NC3=C(N2)C=C(C=C3)C(=O)N)OC4=CC=C(C=C4)Cl
Method in brief: as §1

[4] = compound: C1=CC2=C(C=CC(=C2)/C=C\3/C(=O)NC(=NCC4=CC=CS4)S3)N=C1
Method in brief: as §1

[5] = compound: C1=CC2=NC=CN=C2C=C1/C=C/3\C(=O)NC(=O)S3
Method in brief: as §1

[6] = compound: C1=CC=C(C=C1)C2=NC(=C(N2)C3=CC=NC=C3)C4=CC(=C(C=C4)Cl)O
Method in brief: as §1

[7] = compound: C1=CC=C2C(=C1)C3=NNC4=CC=CC(=C43)C2=O
Method in brief: as §1

[8] = compound: C1CCN(C1)C(=O)NC2=CC=CC(=C2)NC3=NC=C(C(=N3)NCCC4=CN=CN4)Br
Method in brief: as §1

[9] = compound: C1CN(CCC1(CC2=CC=C(C=C2)Cl)N)C3=NC=NC4=C3C=CN4
Method in brief: as §1

[10] = compound: C1COCCN1CCN2C3=CC=CC=C3N=C2NC(=O)C4=CC(=CC=C4)[N+](=O)[O-] [IRAK-1-4 Inhibitor I]
Method in brief: as §1

[11] = compound: C=CC(=O)N1CCC[C@@H](n2nc(-c3ccc(Oc4ccccc4)cc3)c3c(N)ncnc32)C1 [ibrutinib]
Method in brief: as §1

[12] = compound: CC(=O)c1cnc2ccc(-c3cc(Cl)c(O)c(Cl)c3)nc2c1N[C@H]1CC[C@H](CN(C)C)CC1
Method in brief: as §1

[13] = compound: CC(C)(C)Cn1c(N)nc2ccc(-c3[nH]c(C(C)(C)C)nc3-c3ccc(F)cc3)nc21 [ralimetinib]
Method in brief: as §1

[14] = compound: CC(C)(O)CC(=O)NCCn1ccc2ncnc(Nc3ccc(Oc4cccc(C(F)(F)F)c4)c(Cl)c3)c21
Method in brief: as §1

[15] = compound: CC(C)C1=C2N=C(C=C(N2N=C1)NCC3=CC=CC=C3)NCCCCCCN
Method in brief: as §1

[16] = compound: CC1=C(C(CC(=O)N1)C2=CC=C(C=C2)C(F)(F)F)C(=O)NC3=C(C=C4C(=C3)C=NN4)F
Method in brief: as §1

[17] = compound: CC1=C(C2=C(C=C1)C(=O)C3=CC=CC=C3N2CCCN)C
Method in brief: as §1

[18] = compound: CC1=C(C=C(C=C1)NC(=O)C2=CC(=CC=C2)C(C)(C)C#N)NC3=CC4=C(C=C3)N=CN(C4=O)C
Method in brief: as §1

[19] = compound: CC1=C(C=C(C=C1)NC(=O)C2=CC(=CC=C2)N(C)C)NC(=O)C3=CC=C(C=C3)O
Method in brief: as §1

[20] = compound: CC1=CC=C(C=C1)SC2=C3C=C(SC3=CN=C2)C(=O)N
Method in brief: as §1

Measured: log2 fold change

SEC61G (UniProt P60059)
Sequence of UniProt P60059 (P60059 whole entry, looked up): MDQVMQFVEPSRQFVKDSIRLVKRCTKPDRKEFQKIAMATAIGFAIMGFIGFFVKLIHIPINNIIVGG
inactive: [1] 0.065 | [2] -0.196 | [3] -0.111 | [4] 0.032 | [5] 0.043 | [6] 0.032 | [7] -0.126 | [8] -0.096 | [9] 0.065 | [10] 0.083 | [11] 0.037 | [12] 0 | [13] -0.019 | [14] -0.229 | [15] -0.052 | [16] -0.081 | [17] -0.053 | [18] 0.071 | [19] 0.004 | [20] 0.052

RCOR3 isoform 3 (UniProt Q9P2K3)
inactive: [1] -0.033 | [2] 0.025 | [3] 0.022 | [4] 0.009 | [5] -0.006 | [6] -0.017 | [7] -0.012 | [8] -0.02 | [9] -0.015 | [10] -0.015 | [11] -0.009 | [12] -0.03 | [13] 0.014 | [14] -0.004 | [15] 0.011 | [16] 0 | [17] 0.002 | [18] -0.038 | [19] 0.002 | [20] -0.011

RABEPK (UniProt Q7Z6M1)
Sequence of UniProt Q7Z6M1 (Q7Z6M1 whole entry, looked up): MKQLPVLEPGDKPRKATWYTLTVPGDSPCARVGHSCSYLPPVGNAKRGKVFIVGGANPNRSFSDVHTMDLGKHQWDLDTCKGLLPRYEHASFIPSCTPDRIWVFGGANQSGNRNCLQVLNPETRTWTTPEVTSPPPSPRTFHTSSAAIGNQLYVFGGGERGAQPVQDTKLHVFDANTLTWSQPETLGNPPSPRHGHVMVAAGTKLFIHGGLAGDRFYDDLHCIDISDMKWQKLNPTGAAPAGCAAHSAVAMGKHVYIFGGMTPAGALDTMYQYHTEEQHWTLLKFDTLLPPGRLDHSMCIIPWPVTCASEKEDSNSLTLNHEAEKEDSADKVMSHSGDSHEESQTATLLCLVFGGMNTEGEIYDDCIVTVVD
inactive: [1] -0.01 | [2] 0.014 | [3] 0.012 | [4] 0.004 | [5] 0.032 | [6] 0.007 | [7] -0.024 | [8] -0.03 | [9] -0.032 | [10] 0.014 | [11] 0 | [12] -0.002 | [13] 0.01 | [14] -0.006 | [15] 0.018 | [16] -0.009 | [17] -0.007 | [18] 0.008 | [19] 0.001 | [20] 0

RAB21 (UniProt Q9UL25)
Sequence of UniProt Q9UL25 (Q9UL25 whole entry, looked up): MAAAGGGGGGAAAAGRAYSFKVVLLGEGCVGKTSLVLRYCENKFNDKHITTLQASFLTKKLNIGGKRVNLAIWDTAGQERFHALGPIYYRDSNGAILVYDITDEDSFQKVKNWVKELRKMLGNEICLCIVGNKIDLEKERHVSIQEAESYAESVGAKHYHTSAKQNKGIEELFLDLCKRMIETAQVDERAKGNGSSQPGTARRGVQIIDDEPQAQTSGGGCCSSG
inactive: [1] 0 | [2] -0.008 | [3] 0.015 | [4] 0.02 | [5] 0.02 | [6] -0.028 | [7] -0.034 | [8] 0.026 | [9] 0.012 | [10] 0.045 | [11] 0.026 | [12] -0.004 | [13] 0.057 | [14] -0.02 | [15] -0.002 | [16] 0.019 | [17] 0.021 | [18] -0.023 | [19] -0.002 | [20] 0.015

RBBP7 isoform 2 (UniProt Q16576)
Sequence of UniProt Q16576 (Q16576 whole entry, looked up): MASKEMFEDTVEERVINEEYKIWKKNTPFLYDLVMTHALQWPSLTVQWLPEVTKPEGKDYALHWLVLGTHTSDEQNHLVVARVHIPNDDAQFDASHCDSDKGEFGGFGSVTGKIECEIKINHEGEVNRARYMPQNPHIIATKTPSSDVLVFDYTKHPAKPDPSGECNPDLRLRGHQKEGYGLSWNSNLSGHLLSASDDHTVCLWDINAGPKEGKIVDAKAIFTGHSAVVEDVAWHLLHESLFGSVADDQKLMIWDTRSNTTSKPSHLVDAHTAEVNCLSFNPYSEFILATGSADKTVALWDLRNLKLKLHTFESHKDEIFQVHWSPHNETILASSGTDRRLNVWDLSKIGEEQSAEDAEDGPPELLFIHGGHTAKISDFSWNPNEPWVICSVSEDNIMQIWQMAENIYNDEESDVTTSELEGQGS
inactive: [1] -0.036 | [2] 0.046 | [3] -0.036 | [4] -0.03 | [5] -0.013 | [6] -0.002 | [7] 0.055 | [8] 0.041 | [9] -0.026 | [10] -0.006 | [11] 0.016 | [12] 0.043 | [13] 0.062 | [14] 0.042 | [15] -0.028 | [16] -0.029 | [17] 0.011 | [18] -0.002 | [19] -0.001 | [20] 0.034

RIPK1 (UniProt Q13546)
Sequence of UniProt Q13546 (Q13546 whole entry, looked up): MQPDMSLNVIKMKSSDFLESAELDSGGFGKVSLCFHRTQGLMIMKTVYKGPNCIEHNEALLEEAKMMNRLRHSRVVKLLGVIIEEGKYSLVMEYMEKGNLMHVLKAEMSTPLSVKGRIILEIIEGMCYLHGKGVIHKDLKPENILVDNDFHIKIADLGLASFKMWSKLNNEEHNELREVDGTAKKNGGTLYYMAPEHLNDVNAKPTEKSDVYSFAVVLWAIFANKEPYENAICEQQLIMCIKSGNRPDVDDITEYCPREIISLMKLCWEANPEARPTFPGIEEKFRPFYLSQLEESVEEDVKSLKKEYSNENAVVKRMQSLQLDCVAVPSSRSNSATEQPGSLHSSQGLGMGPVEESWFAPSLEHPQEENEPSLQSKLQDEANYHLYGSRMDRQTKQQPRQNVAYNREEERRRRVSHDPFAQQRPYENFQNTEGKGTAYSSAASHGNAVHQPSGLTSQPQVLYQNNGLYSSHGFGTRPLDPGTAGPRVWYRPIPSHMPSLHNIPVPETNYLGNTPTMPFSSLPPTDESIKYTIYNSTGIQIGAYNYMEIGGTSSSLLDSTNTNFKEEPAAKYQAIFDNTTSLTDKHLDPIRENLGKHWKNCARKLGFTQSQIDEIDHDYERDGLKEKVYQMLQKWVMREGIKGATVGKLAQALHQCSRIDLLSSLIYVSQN
inactive: [1] -0.026 | [2] -0.01 | [3] -0.017 | [4] -0.022 | [5] -0.015 | [6] 0.008 | [7] 0.08 | [8] 0.031 | [9] -0.057 | [10] 0 | [11] -0.02 | [12] -0.025 | [13] -0.009 | [14] -0.011 | [15] 0.018 | [16] 0.001 | [17] -0.013 | [18] 0.001 | [19] -0.02 | [20] 0.003

SERINC3 (UniProt Q13530)
Sequence of UniProt Q13530 (Q13530 whole entry, looked up): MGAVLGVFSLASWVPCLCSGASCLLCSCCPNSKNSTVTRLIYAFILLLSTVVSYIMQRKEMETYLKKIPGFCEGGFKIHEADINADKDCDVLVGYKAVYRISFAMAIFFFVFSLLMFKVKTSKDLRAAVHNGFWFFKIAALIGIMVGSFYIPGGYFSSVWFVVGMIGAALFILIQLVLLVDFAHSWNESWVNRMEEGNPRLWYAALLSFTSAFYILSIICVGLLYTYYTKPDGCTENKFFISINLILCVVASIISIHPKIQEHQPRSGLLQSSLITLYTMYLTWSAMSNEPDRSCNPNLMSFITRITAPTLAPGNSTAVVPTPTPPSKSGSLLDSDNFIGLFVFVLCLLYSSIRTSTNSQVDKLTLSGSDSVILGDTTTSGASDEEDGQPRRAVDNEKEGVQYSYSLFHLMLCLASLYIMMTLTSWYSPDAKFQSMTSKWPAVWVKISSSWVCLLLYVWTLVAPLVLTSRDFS
inactive: [1] 0.068 | [2] 0.145 | [3] 0.065 | [4] 0.073 | [5] 0.021 | [6] -0.02 | [7] -0.101 | [8] -0.03 | [9] 0.024 | [10] 0.018 | [11] 0.06 | [12] -0.082 | [13] 0.01 | [14] -0.003 | [15] -0.016 | [16] -0.012 | [17] -0.055 | [18] 0.049 | [19] -0.042 | [20] -0.011

RBBP7 (UniProt Q16576)
inactive: [1] -0.038 | [2] -0.032 | [3] -0.021 | [4] -0.005 | [5] 0.007 | [6] -0.014 | [7] -0.008 | [8] 0.045 | [9] -0.022 | [10] -0.082 | [11] 0.062 | [12] 0.018 | [13] 0.018 | [14] 0 | [15] -0.042 | [16] -0.003 | [17] 0.014 | [18] -0.114 | [19] 0.002 | [20] -0.03
